Data published in PubChem BioAssay (NCATS).
“And” between values parts separate entries of the source, which are not always exact repeats. Identical values can stand only once. Records with an inconclusive call do not appear. The source made the active and inactive calls. Unless noted, the call rests on the fitted dose curve; in most records, active means well fitted curve in the direction sought with a large enough effect; inconclusive means small, poorly fitted or top-dose-only effect, or another doubt; inactive means no such curve, though single readings can be large; an effect the other way counts as inactive or inconclusive.

How the values were obtained:
[1] = target: Tyrosine-protein kinase Yes (Homo sapiens) (UniProt P07947); experiment: qHTS for small molecule inhibitors of Yes1 kinase: Primary Screen (AID 686947); further: nearly all actives have a fitted effect of over 60% in size; further: potency means the concentration at half of the fitted maximal effect
In short: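 ADP-Glo luminescence reports ADP formed by 4 nM Yes1 phosphorylating poly(E4Y) (0.3 mg/mL) with 0.1 mM ATP for 60 min at room temperature, following 20 min compound preincubation; normalised between DMSO wells with and without enzyme.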

[2] = qHTS for small molecule inhibitors of Yes1 kinase: Counter Assay (AID 686950);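 further: no kinase present so only ADP-Glo detection of a fixed ADP amount is tested; luminescence from ADP-Glo reporting ADP in a fixed ATP and ADP mixture; 0% = DMSO wells with ATP plus ADP and -100% = ATP-only wells without ADP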
In short: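 No kinase present; 0.08 mM ATP + 0.02 mM ADP in 50 mM Tris pH 7.5, 10 mM MgCl2, 150 mM NaCl, 1 mM DTT; 20 min compound preincubation, 60 min RT, ADP-Glo luminescence, normalized to ATP/ADP (max) and ATP-only (min).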

[3] = qHTS Assay for Identifying Gametocytocidal Compounds (AID 743244); further: potency means the concentration at half of the fitted maximal effect;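 on max response: on the % scale 0 is the no-effect control and ±100 the full control effect; actives lower the fluorescent signal which means gametocytes are killed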; details: P. falciparum 3D7 stage III-V gametocytes, alamarBlue, 72 h; max response: stronger effect = lower value
In short: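 A resazurin-based viability read-out was applied to mature P. falciparum gametocytes: 72 h compound treatment, then 24 h dye incubation, with falling fluorescence signalling gametocytocidal effect.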

[4] = qHTS profiling for inhibitors of Plasmodium falciparum (3D7) proliferation (AID 743322; call rule not given here;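 further: infected erythrocytes exposed to compound for 72 h before lysis; 100% = DMSO vehicle wells and 0% = 0.29 µM artemisinin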); details: P. falciparum 3D7 proliferation; at 28.7 µM (top of the series)
In short: (§1)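 Parasite DNA was quantified by SYBR Green I fluorescence (ex 485, em 535 nm) after overnight lysis in saponin/Triton buffer at room temperature. Cultures at 0.3% parasitemia and 2.5% hematocrit were first exposed to compound for 72 h at 37 C; signals were normalised to artemisinin (0.29 uM) and vehicle wells.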

[5] = qHTS profiling for inhibitors of Plasmodium falciparum (DD2) proliferation (AID 743323; call rule not given here); details: lower = more inhibition; at 28.7 µM (top of the series)
In short: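 P. falciparum Dd2-infected erythrocytes (0.3% parasitemia, 2.5% hematocrit) exposed 72 h at 37 C, 5% CO2. Lysis with SYBR Green, overnight at room temperature, fluorescence 485/535 nm; normalized to 0.29 uM artemisinin and DMSO.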

[6] = qHTS profiling for inhibitors of Plasmodium falciparum (HB3) proliferation (AID 743324); details: Plasmodium falciparum HB3 blood-stage proliferation; at 28.7 µM (top of the series);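 further: 100% = DMSO vehicle wells and 0% = artemisinin-treated control wells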
In short: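 SYBR Green fluorescence (485 ex/535 em) of lysed cultures, incubated overnight at room temperature in the dark, quantifies parasite DNA. Infected erythrocytes at 0.3% parasitemia and 2.5% hematocrit were exposed 72 h; values normalized to DMSO and 0.29 uM artemisinin controls.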

[7] = qHTS profiling of the MIPE4 collection as inhibitors of Plasmodium falciparum (3D7) proliferation (AID 743344; call rule not given here;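 further: scaled between DMSO vehicle wells and 0.29 µM artemisinin as full inhibition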); details: P. falciparum 3D7 in erythrocytes, SYBR Green DNA fluorescence, 72 h; at 28.5 µM (top of the series) unless noted
In short: as §1

[8] = qHTS profiling of the MIPE4 collection as inhibitors of Plasmodium falciparum (DD2) proliferation (AID 743345; call rule not given here); details: P. falciparum Dd2 in erythrocytes, SYBR Green DNA, 72 h; at 28.5 µM (top of the series) unless noted
In short: as §1

[9] = qHTS assay for environmental chemicals that activate the Aryl hydrocarbon Receptor (AhR) signaling pathway (AID 651777); details: 1A2-DRE human hepatoma cells, luciferase, 24 h; activation: stronger effect = higher value; further: % of control where 0% means no effect; nearly all actives have a fitted effect of over 15% in size
In short: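 Luminescence (One-Glo, 30 min, room temperature) reports AhR-driven luciferase in stably transfected human hepatoma cells bearing DRE and CYP1A2 promoter. Cells (1,200/well) were treated with compound for 24 hr at 37 C in qHTS format.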

[10] = target: Peroxisome proliferator-activated receptor alpha (Homo sapiens) (UniProt Q07869); experiment: qHTS assay for small molecule agonists of the peroxisome proliferator-activated receptor alpha (PPARalpha) signaling pathway (AID 651778); details: PathHunter PPARalpha complementation, chemiluminescence, 6 h; stronger effect = higher value; further: % of control where 0% means no effect
In short: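 Enzyme-fragment complementation assay in which ligand-bound PPARalpha translocates and forms an active enzyme that generates chemiluminescence. Cells were plated overnight, exposed to compound for 6 hr at 37 C, and then given detection reagent for 60 min at room temperature.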

[11] = target: Nuclear receptor ROR-gamma (Homo sapiens) (UniProt P51449); experiment: qHTS assay for small molecule antagonists of the retinoid-related orphan receptor gamma (ROR-gamma) signaling pathway (AID 651802); further: nearly all actives have a fitted effect of over 60% in size; further: potency means the concentration at half of the fitted maximal effect
In short: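 Luminescence (One-Glo, 30 min RT) measured 16 h after compound addition and doxycycline induction at 37C. Reporter: RORE-luciferase under TET-inducible ROR-gamma in CHO cells.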

[12] = target: Arylsulfatase A (Homo sapiens) (UniProt P15289); experiment: qHTS screen for enhancers of Arylsulfatase A (ASA1): LOPAC Validation Assay (AID 720538); details: outcome: dose series up to 57.5 µM
In short: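 Read-out: fluorescence at Ex=525/Em=598 nm after 1N NaOH final stop. Patient fibroblasts carrying ASA-I179S had 48h compound exposure, then 14h room-temperature pNCS hydrolysis (0.5mM final) in lysis buffer. Signal increase = enhanced activity.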

[13] = qHTS for compounds that reverse cellular toxicity of Amyloid beta (A-beta) peptide in yeast: LOPAC Validation Assay (AID 720559);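 further: plate controls were DMSO for no effect and equimolar ferric chloride plus clioquinol rescue for full effect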
In short: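 OD600 growth readout after 48 hr at 30 C; A-beta-toxic yeast plus pinned compounds in medium. Normalization: DMSO = negative, equimolar FeCl3 + clioquinol = positive.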

[14] = qHTS for Activators of Parkin Expression: LOPAC Validation Assay (FLuc Reporter) (AID 720573)
In short: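 FLuc luminescence read-out from a neuronal line expressing a Parkin-promoter-driven coincidence reporter. Cells treated 24 h at 37 C, 5% CO2 with compounds at 7 concentrations; signal increase normalized to DMSO and positive control.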

[15] = qHTS assay for small molecule antagonists of the retinoid-related orphan receptor gamma (ROR-gamma) signaling pathway - cell viability counter screen (AID 720652; active means well fitted curve in the direction sought with a large enough effect in the repeat runs; an effect the other way counts as inactive or inconclusive;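 further: compound exposure lasted 16 hr before ATP read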; further: potency means the concentration at half of the fitted maximal effect)
In short: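 Cytotoxicity counter screen: intracellular ATP (CellTiter-Glo luminescence) measured in the doxycycline-induced CHO RORE-luciferase reporter line after 16 hr compound exposure at 37 C, 5% CO2.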

[16] = qHTS assay for small molecule agonists of the antioxidant response element (ARE) signaling pathway measured by Nrf2-dependant transcriptional activity - cell viability counter screen (AID 720653; active means well fitted curve in the direction sought with a large enough effect in the repeat runs; an effect the other way counts as inactive or inconclusive; further: on the % scale 0 is the no-effect control and ±100 the full control effect); details: ARE-bla HepG2 viability, CellTiter-Glo ATP luminescence, 16 h; max response: stronger effect = lower value
In short: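 ARE-bla HepG2 cells treated with compounds for 16 h at 37C; this counter screen measures viability as intracellular ATP by CellTiter-Glo luminescence after 30 min at room temperature.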

[17] = target: Hexokinase-4 (Homo sapiens) + Glucokinase regulatory protein (Homo sapiens) (UniProt P35557+Q14397); experiment: qHTS assay for inhibitors of recombinant human GCK-GKRP interaction: Diaphorase-coupled assay (AID 743205)
In short: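 Resorufin fluorescence (525/590 nm), read each minute over 30 min, reports GCK activity coupled via G6PDH and diaphorase. Reaction: 10 nM GST-GCK, 10 nM FLAG-GKRP, 5 mM glucose, 0.4 mM ATP, 0.15 mM NADP+, 0.1 mM resazurin.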

[18] = qHTS assay for cell viability of HEK293 cells (AID 743288); details: ATP luminescence (CellTiter-Glo), 18 h; max response: stronger effect = lower value; further: nearly all actives have a fitted effect of over 50% in size; further: potency means the concentration at half of the fitted maximal effect; on max response: on the % scale 0 is the no-effect control and ±100 the full control effect
In short: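 ATP luminescence (CellTiter-Glo) reports metabolically competent cell number after parental HEK293 cells, 2,000/well, were treated with DMSO-dissolved compounds for 18 h at 37 C; reagent incubation 30 min, room temperature.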

[19] = qHTS assay for cell viability of the p53RE-bla HCT-116 cell line (AID 743292); further: on the % scale 0 is the no-effect control and ±100 the full control effect; nearly all actives have a fitted effect of over 55% in size
In short: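 ATP-based luminescent viability (CellTiter-Glo, 30 min RT) after 16 h compound treatment at 37 C of p53RE-bla HCT-116 cells, seeded at 4,000 cells/well and rested 5 h before dosing.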

[20] = qHTS for Activators of Parkin Expression: LOPAC Validation Assay (NLuc Reporter) (AID 720572)
In short: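 NLuc signal, read 10 min after reagent and following a prior FLuc read, is normalized to DMSO (0) and positive controls (100%). Cells: neuronal Parkin-promoter coincidence reporter line; compounds tested 7-point, 24 h, 37 C, 5% CO2.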

Chain of Arylsulfatase A (Homo sapiens) (P15289 whole entry, looked up): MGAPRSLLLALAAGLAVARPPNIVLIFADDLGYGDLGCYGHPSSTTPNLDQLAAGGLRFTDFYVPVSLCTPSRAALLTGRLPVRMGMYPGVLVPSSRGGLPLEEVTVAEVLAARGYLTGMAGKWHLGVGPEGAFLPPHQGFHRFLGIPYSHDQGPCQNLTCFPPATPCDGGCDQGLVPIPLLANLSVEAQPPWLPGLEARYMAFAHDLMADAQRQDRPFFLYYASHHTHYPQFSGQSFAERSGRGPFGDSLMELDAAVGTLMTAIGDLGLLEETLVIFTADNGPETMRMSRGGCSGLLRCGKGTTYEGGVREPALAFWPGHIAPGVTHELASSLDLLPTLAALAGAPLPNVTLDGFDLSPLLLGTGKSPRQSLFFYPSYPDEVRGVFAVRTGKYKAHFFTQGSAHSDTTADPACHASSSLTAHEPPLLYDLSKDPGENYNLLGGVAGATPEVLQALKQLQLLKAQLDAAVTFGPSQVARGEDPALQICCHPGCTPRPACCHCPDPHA
Chain of Hexokinase-4 (Homo sapiens) + Glucokinase regulatory protein (Homo sapiens) (P35557 whole entry, looked up): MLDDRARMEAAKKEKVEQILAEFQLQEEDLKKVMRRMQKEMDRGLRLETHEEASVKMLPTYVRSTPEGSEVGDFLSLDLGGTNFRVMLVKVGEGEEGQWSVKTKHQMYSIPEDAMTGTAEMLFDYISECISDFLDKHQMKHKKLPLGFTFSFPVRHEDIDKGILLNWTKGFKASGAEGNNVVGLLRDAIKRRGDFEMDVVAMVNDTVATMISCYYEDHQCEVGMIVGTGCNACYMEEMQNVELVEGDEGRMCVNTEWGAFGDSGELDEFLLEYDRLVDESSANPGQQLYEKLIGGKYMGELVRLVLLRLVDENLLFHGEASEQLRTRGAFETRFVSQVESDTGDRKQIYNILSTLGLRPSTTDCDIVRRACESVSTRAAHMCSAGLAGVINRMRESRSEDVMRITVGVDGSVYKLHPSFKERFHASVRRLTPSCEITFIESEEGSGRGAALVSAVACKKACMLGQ
Chain of Hexokinase-4 (Homo sapiens) + Glucokinase regulatory protein (Homo sapiens) (Q14397 whole entry, looked up): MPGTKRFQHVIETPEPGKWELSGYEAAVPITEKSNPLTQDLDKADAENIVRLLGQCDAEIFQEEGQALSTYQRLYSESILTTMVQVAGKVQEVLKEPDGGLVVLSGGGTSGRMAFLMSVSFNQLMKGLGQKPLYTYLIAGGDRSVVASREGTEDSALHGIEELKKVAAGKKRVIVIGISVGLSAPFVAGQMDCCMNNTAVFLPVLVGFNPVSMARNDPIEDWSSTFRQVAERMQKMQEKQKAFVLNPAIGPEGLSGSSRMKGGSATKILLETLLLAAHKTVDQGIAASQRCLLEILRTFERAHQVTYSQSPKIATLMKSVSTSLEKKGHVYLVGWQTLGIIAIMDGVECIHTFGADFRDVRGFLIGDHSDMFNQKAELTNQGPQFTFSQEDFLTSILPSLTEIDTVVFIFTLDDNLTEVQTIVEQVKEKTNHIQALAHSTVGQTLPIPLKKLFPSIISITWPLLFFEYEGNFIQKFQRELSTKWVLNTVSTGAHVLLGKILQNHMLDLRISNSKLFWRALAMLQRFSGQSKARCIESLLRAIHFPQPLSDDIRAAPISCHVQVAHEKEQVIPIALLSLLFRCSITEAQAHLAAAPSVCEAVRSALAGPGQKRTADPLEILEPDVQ
Chain of Tyrosine-protein kinase Yes (Homo sapiens) (P07947 whole entry, looked up): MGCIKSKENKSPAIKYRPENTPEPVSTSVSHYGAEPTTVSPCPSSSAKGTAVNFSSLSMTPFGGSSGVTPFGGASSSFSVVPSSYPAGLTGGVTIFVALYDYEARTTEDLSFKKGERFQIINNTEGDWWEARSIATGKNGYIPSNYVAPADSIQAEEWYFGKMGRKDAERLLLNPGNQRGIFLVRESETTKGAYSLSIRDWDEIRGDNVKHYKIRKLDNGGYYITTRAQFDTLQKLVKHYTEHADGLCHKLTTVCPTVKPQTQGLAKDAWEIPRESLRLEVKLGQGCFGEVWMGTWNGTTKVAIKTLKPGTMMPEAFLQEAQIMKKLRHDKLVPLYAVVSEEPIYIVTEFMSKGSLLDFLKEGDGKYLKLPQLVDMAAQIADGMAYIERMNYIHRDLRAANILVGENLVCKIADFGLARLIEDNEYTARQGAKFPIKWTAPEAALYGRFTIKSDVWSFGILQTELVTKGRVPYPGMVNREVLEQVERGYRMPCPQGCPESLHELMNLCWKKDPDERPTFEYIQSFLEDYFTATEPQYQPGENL
Chain of Nuclear receptor ROR-gamma (Homo sapiens) (P51449 whole entry, looked up): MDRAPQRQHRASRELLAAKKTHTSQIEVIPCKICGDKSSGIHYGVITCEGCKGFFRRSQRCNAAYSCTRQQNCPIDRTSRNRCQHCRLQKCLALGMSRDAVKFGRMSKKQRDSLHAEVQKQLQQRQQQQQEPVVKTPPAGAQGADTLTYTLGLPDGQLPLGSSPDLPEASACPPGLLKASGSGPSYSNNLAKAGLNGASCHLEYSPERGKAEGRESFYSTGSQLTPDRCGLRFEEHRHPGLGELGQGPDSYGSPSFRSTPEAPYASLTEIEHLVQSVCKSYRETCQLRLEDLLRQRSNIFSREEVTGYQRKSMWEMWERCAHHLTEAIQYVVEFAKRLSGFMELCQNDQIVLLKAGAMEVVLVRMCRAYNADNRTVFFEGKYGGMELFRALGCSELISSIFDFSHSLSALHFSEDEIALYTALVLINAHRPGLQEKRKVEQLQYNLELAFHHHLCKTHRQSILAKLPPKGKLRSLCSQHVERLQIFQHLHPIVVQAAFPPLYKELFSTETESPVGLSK
Chain of Peroxisome proliferator-activated receptor alpha (Homo sapiens) (Q07869 whole entry, looked up, the tested form may be a part): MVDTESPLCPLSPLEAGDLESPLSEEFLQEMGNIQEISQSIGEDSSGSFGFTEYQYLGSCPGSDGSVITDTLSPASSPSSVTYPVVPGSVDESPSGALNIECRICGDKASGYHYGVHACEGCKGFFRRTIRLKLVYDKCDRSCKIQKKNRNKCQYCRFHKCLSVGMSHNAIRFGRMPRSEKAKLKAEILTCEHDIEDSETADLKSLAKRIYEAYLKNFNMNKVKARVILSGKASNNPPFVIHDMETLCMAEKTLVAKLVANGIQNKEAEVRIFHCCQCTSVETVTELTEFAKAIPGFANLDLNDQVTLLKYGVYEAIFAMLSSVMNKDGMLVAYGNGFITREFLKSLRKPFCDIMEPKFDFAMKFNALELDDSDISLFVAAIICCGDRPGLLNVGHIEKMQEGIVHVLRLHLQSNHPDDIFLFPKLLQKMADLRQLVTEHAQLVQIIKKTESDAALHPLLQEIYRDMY

O=c1cc(CN2CCOCC2)occ1OCCCCCSc1ccnc2cc(C(F)(F)F)ccc12
17.5%: remaining proliferation (% of control), lower = more inhibition [6]
28.8%: remaining parasite growth % (stronger effect = lower value) [4]
26.8%: activity, percent of control [5]
36.7%: parasite growth, % of DMSO control [7]
inactive: Potency [1] | outcome [2] | max response [3] 18.6%
56.7%: parasite growth remaining, % of DMSO control (lower = more inhibition) [8]

CCCCC1C(=O)N(c2ccccc2)N(c2ccccc2)C1=O
inactive: activation [9] -1.23% and 0.389% | max response [10] -2.74% and -1.79% | Potency [11] | outcome [12] | outcome [13] | Potency [14] | Potency [15] | max response [16] 4.44% and 1.83% | outcome [17] | max response [3] -1.91% and -0.936% and 31.1% | max response [18] -8.44% and -3.31% | Potency [19]

CC/C(=C(\c1ccccc1)c1ccc(OCCN(C)C)cc1)c1ccccc1
inactive: activation [9] -5.69% and -2.28% | Potency [1] | outcome [2] | outcome [12] inactive; inhibitor; fitted 5.3582 uM | outcome [13] | Potency [20] | Potency [14] | max response [16] -20.9% | outcome [17] | max response [3] 10%
active: Potency [11] 29.8 µM | Potency [15] 66.8 µM | Potency [18] 70.8 µM

CC(=O)O[C@]1(C(C)=O)CC[C@H]2[C@@H]3C=C(Cl)C4=CC(=O)[C@@H]5C[C@@H]5[C@]4(C)[C@H]3CC[C@@]21C
inactive: activation [9] 1.28% and -0.271% | max response [10] 0.54% and -4.74% | outcome [12] | outcome [13] | Potency [20] | Potency [14] | Potency [15] | max response [16] -29.6% and -20.9% | outcome [17] | max response [3] 5.83% | max response [18] -22.8% | Potency [19]

O=C(O)c1ccc(-c2cc3cccnc3c(-c3ccc4nonc4c3)n2)cc1
15.8%: parasite growth, % of DMSO control [7]
92.9%: activity, percent of control [5]
98.1%: remaining parasite growth % (stronger effect = lower value) [4]
53.9%: parasite growth remaining, % of DMSO control (lower = more inhibition) [8]
93.9%: remaining proliferation (% of control), lower = more inhibition [6]
inactive: Potency [1] | outcome [2] | max response [3] 33.8%

OC[C@H]1O[C@@H](n2cnc3c2NC=NC[C@@H]3O)C[C@H]1O
99.7%: remaining proliferation (% of control), lower = more inhibition [6]
92.5%: parasite growth remaining, % of DMSO control (lower = more inhibition) [8]
106%: activity, percent of control [5]
inactive: outcome [2] | max response [3] 12.6%
81.4%: parasite growth, % of DMSO control [7]
active: Potency [1] 21.8 µM
97.1%: remaining parasite growth % (stronger effect = lower value) [4]

O=c1[nH]cnc2c1ncn2[C@H]1CC[C@@H](CO)O1
97.1%: parasite growth remaining, % of DMSO control (lower = more inhibition) [8]
inactive: activation [9] -1.42% and 4.55% | max response [10] -3.68% and -4.63% | Potency [11] | Potency [15] | max response [16] 7.68% and 6.47% | max response [3] -6.96% | max response [18] -8.26% and -9.92% | Potency [19]
178%: parasite growth, % of DMSO control [7]

CN(C)CCC(c1ccccc1)c1ccccn1 (configuration not stated)
inactive: activation [9] -0.0214% | max response [10] -0.672% | outcome [12] | outcome [13] | Potency [20] | Potency [14] | Potency [15] | max response [16] -6.47% | outcome [17] | max response [3] 15.2% | max response [18] 2.94% | Potency [19]

CCCNC(=O)NS(=O)(=O)c1ccc(Cl)cc1
inactive: activation [9] 0.08% and -1.06% | max response [10] 5.97% and -0.845% | Potency [11] | outcome [13] | Potency [20] | Potency [14] | Potency [15] | max response [16] 9.19% and -14.5% | outcome [17] | max response [3] 10.2% and -7.21% | max response [18] 3.46% and -2.3% | Potency [19]

Cc1nc(N)sc1-c1ccnc(Nc2ccc(N3CCOCC3)cc2)n1
6.44%: parasite growth, % of DMSO control [7]
7.68%: activity, percent of control [5]
inactive: outcome [2] | max response [3] -1.3%
2.54%: remaining parasite growth % (stronger effect = lower value) [4]
active: Potency [1] 0.308 µM
9.15%: parasite growth remaining, % of DMSO control (lower = more inhibition) [8]
10.5%: remaining proliferation (% of control), lower = more inhibition [6]

O=C(Nc1ccccc1-c1cn2c(CN3CCNCC3)csc2n1)c1cnc2ccccc2n1
5.73%: parasite growth remaining, % of DMSO control (lower = more inhibition) [8]
-2.01% and -0.108%: remaining parasite growth % (stronger effect = lower value) [4]
active: Potency [3] 3.72 µM
-2.58% and -1.42%: remaining proliferation (% of control), lower = more inhibition [6]
inactive: Potency [1] | outcome [2]
-0.76% and -0.434%: activity, percent of control [5]
5.22%: parasite growth, % of DMSO control [7]

CC(=O)c1ccc(S(=O)(=O)NC(=O)NC2CCCCC2)cc1
inactive: activation [9] -0.49% and 0.0331% | max response [10] 9.98% and -1.51% | Potency [11] | outcome [12] | outcome [13] | Potency [20] | Potency [14] | Potency [15] | max response [16] 2.45% and -5.62% | outcome [17] | max response [3] -4.23% and -12.4% | max response [18] 4.87% and -10.8% | Potency [19]

O=C(O)Cc1cccc2ccccc12
inactive: activation [9] 0.508% and -1.02% | max response [10] -0.727% and -1.42% | Potency [11] | Potency [15] | max response [16] -3.63% and 1.79% | max response [3] 19.3% and -5.56% | max response [18] 1.25% and 0.847% | Potency [19]
